Unmarked numbers belong to inactive results. For some assays here: Results with a measured potency or affinity are listed apart. Active and inactive are the calls of the source. Unless noted, the rule behind the calls is not given here.
Experiments:
[1] = antimalarial activity against Dd2 strain (AID 2302;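 active = growth inhibition above 50% at the single 2 µM test dose, taken to imply half-maximal potency below 2 µM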;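 note: 0% = DMSO untreated growth and 100% = chloroquine plus artemisinin killed control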); settings: P. falciparum Dd2 in RBCs, LDH growth readout, 72 h; at 2 µM; hits give high values
[2] = HepG2 cytotoxicity, primary screen, cytotoxicity control for P. falciparum antimalarial project, cell-based, ATP luminescence (AID 2303;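 active = inhibition above 50%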;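 note: 0% = DMSO wells and 100% = digitonin-killed cells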); settings: HepG2 viability, 24-48 h, at 10 µM, hits give high values
[3] = target: L-lactate dehydrogenase (Plasmodium falciparum (isolate CDC / Honduras)) (UniProt Q27743); assay: PfLDH activity inhibition – cell lysate, 3D7 strain, counter-screen for P. falciparum growth inhibition project (AID 2304);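 note: 0% = vehicle and 100% = reference inhibitor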; settings: P. falciparum 3D7 crude extract, LDH APAD/NBT absorbance; at 2 µM; hits give high values
[4] = inhibition of 3D7 malaria parasite growth – strain 3D7 (AID 2306);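 note: 0% = DMSO wells and 100% = chloroquine plus artemisinin control wells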; settings: P. falciparum 3D7 erythrocytic growth, LDH absorbance, 72 h; at 2 µM; hits give high values
[5] = target: Calcium-dependent protein kinase 1 (Plasmodium falciparum (isolate 3D7)) (UniProt P62344); assay: PfCDPK1 kinase inhibitors, biochemical, TCAMS library (AID 1159585; cut-off not given, nearly all actives have IC50 up to about 0.98 µM;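 note: inhibitors leave more ATP so luminescence rises with inhibition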); settings: recombinant PfCDPK1, Kinase-Glo ATP depletion luminescence
[6] = target: Plasmodium falciparum protein kinase 6 (PK6, PF3D7_1337100) (UniProt Q8IDW1); assay: PfPK6 kinase inhibitors, biochemical, TCAMS library (AID 1159586); settings: recombinant PfPK6, Kinase-Glo ATP depletion luminescence
[7] = target: Protein kinase 7 (PK7), Plasmodium falciparum 3D7 (PF3D7_0213400) (UniProt Q7YTF7); assay: inhibition of Plasmodium PK7 catalytic activity – biochemical, TCAMS antimalarial set, Kinase-Glo luminescence (AID 1159587); settings: recombinant PfPK7, Kinase-Glo ATP depletion luminescence
[8] = target: Calcium-dependent protein kinase 4 (Plasmodium falciparum (isolate 3D7)) (UniProt Q8IBS5); assay: PfCDPK4 kinase inhibitors, biochemical, TCAMS library (AID 1159588; cut-off not given, nearly all actives have IC50 up to about 0.91 µM); settings: recombinant PfCDPK4, Kinase-Glo ATP depletion luminescence
Calcium-dependent protein kinase 4 (Plasmodium falciparum (isolate 3D7)), sequence (Q8IBS5 whole entry, looked up): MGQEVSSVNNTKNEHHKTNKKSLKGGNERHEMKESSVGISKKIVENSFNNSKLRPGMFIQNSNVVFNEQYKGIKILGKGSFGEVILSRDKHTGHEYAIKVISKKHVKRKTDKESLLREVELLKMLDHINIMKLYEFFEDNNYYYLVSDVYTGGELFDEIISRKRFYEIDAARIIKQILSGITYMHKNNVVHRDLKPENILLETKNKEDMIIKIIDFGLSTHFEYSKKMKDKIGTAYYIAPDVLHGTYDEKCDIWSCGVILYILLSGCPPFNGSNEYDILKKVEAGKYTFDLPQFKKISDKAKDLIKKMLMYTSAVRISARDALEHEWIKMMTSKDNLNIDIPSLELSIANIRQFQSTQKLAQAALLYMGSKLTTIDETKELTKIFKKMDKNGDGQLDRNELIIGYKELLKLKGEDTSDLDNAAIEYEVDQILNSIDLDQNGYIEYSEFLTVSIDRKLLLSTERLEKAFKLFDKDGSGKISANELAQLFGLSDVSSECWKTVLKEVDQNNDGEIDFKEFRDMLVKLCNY

Calcium-dependent protein kinase 1 (Plasmodium falciparum (isolate 3D7)), sequence (P62344 whole entry, looked up): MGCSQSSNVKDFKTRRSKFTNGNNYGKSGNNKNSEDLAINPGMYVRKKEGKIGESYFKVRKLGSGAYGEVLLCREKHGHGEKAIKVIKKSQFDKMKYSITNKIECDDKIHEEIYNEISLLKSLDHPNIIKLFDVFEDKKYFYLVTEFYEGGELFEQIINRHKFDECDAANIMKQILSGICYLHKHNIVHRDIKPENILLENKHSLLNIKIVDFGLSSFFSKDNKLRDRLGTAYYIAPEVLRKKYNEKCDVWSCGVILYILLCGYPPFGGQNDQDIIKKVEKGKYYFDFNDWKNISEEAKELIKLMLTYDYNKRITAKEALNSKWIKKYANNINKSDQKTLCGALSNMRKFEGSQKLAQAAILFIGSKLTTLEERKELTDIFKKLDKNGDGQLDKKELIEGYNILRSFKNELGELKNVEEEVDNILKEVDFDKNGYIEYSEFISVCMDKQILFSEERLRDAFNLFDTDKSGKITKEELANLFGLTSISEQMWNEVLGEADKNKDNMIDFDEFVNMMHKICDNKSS
Protein kinase 7 (PK7), Plasmodium falciparum 3D7 (PF3D7_0213400), sequence (Q7YTF7 1-343): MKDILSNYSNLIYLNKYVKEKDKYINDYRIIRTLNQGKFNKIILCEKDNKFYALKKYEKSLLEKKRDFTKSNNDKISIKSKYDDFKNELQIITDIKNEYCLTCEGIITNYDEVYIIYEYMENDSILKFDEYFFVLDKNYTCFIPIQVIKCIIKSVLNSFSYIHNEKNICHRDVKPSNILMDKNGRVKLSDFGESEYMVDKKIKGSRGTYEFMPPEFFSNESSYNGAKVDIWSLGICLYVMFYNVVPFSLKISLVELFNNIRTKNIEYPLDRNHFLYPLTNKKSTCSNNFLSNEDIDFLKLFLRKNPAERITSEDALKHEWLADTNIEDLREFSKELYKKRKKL
L-lactate dehydrogenase (Plasmodium falciparum (isolate CDC / Honduras)), sequence (Q27743 whole entry, looked up): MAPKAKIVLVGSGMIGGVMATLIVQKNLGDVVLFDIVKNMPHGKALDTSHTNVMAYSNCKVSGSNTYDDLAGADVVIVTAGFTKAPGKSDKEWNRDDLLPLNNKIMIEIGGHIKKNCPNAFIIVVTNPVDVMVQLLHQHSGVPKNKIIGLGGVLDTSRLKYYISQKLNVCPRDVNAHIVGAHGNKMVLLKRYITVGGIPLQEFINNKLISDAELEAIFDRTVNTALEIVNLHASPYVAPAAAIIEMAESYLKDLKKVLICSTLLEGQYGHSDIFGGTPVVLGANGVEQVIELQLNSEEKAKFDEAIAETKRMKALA
Plasmodium falciparum protein kinase 6 (PK6, PF3D7_1337100), sequence (Q8IDW1 1-305): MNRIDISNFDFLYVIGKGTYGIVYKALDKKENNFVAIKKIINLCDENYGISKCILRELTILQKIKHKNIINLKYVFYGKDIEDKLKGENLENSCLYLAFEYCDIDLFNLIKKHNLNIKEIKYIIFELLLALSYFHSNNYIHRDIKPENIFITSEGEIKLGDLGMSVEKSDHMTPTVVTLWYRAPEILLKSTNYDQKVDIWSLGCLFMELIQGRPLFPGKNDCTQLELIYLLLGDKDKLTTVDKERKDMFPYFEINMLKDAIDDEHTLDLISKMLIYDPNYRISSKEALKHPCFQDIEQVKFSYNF

Cc1nccc2c(NC(=O)N[C@@H]3CCN(c4ncc(C(F)(F)F)cc4Br)C3)cccc12
growth inhibition [1]: 27% | inhibition [2]: 21% | inhibition [3]: -4% | growth inhibition [4]: 96% (active) | outcome [5]: inactive | outcome [6]: inactive | outcome [7]: inactive | outcome [8]: inactive

Cc1cc(N(C)C)nc(Nc2ccc(NC(=O)c3ccc(F)cc3)cc2)n1
growth inhibition [1]: 21% | inhibition [2]: 8% | inhibition [3]: -3% | growth inhibition [4]: 100% (active) | outcome [5]: inactive | outcome [6]: inactive | outcome [7]: inactive | outcome [8]: inactive

CSc1ccc(CN2CCC(CNC(=O)c3cc(-c4ccccc4F)cs3)C2)cc1 (configuration not stated)
growth inhibition [1]: 13% | inhibition [2]: 32% | inhibition [3]: 2% | growth inhibition [4]: 90% (active) | outcome [5]: inactive | outcome [6]: inactive | outcome [7]: inactive | outcome [8]: inactive

COc1ccc(C2CCN(CCCCNC(=O)c3ccc(NC(=O)c4ccc(Cl)cc4)cc3)CC2)cc1Cl
growth inhibition [1]: 75% (active) | inhibition [2]: 28% | inhibition [3]: 4% | growth inhibition [4]: 97% (active) | outcome [5]: inactive | outcome [6]: inactive | outcome [7]: inactive | outcome [8]: inactive

From PubChem BioAssay
